Results published in the supplement of paper PMC11732987, “Enantioselective OTUD7B fragment discovery through chemoproteomics screening and high-throughput optimisation” (Communications Chemistry, 2025).

Assays:
Experiment in all cases: log2 ratio of Biotin-Ahx-Ub-VS probe labelling (fragment/DMSO); higher = less target engagement (more negative = stronger competition), active = hit call of the paper (q ≤ 0.05, log2 ratio ≤ -1)
Settings in all cases: compound concentration: 200 uM; treatment time: 3 h
USP34 = USP34 (UniProt Q70CQ2)
Sequence of USP34 (Q70CQ2 whole entry, the tested form may be a part): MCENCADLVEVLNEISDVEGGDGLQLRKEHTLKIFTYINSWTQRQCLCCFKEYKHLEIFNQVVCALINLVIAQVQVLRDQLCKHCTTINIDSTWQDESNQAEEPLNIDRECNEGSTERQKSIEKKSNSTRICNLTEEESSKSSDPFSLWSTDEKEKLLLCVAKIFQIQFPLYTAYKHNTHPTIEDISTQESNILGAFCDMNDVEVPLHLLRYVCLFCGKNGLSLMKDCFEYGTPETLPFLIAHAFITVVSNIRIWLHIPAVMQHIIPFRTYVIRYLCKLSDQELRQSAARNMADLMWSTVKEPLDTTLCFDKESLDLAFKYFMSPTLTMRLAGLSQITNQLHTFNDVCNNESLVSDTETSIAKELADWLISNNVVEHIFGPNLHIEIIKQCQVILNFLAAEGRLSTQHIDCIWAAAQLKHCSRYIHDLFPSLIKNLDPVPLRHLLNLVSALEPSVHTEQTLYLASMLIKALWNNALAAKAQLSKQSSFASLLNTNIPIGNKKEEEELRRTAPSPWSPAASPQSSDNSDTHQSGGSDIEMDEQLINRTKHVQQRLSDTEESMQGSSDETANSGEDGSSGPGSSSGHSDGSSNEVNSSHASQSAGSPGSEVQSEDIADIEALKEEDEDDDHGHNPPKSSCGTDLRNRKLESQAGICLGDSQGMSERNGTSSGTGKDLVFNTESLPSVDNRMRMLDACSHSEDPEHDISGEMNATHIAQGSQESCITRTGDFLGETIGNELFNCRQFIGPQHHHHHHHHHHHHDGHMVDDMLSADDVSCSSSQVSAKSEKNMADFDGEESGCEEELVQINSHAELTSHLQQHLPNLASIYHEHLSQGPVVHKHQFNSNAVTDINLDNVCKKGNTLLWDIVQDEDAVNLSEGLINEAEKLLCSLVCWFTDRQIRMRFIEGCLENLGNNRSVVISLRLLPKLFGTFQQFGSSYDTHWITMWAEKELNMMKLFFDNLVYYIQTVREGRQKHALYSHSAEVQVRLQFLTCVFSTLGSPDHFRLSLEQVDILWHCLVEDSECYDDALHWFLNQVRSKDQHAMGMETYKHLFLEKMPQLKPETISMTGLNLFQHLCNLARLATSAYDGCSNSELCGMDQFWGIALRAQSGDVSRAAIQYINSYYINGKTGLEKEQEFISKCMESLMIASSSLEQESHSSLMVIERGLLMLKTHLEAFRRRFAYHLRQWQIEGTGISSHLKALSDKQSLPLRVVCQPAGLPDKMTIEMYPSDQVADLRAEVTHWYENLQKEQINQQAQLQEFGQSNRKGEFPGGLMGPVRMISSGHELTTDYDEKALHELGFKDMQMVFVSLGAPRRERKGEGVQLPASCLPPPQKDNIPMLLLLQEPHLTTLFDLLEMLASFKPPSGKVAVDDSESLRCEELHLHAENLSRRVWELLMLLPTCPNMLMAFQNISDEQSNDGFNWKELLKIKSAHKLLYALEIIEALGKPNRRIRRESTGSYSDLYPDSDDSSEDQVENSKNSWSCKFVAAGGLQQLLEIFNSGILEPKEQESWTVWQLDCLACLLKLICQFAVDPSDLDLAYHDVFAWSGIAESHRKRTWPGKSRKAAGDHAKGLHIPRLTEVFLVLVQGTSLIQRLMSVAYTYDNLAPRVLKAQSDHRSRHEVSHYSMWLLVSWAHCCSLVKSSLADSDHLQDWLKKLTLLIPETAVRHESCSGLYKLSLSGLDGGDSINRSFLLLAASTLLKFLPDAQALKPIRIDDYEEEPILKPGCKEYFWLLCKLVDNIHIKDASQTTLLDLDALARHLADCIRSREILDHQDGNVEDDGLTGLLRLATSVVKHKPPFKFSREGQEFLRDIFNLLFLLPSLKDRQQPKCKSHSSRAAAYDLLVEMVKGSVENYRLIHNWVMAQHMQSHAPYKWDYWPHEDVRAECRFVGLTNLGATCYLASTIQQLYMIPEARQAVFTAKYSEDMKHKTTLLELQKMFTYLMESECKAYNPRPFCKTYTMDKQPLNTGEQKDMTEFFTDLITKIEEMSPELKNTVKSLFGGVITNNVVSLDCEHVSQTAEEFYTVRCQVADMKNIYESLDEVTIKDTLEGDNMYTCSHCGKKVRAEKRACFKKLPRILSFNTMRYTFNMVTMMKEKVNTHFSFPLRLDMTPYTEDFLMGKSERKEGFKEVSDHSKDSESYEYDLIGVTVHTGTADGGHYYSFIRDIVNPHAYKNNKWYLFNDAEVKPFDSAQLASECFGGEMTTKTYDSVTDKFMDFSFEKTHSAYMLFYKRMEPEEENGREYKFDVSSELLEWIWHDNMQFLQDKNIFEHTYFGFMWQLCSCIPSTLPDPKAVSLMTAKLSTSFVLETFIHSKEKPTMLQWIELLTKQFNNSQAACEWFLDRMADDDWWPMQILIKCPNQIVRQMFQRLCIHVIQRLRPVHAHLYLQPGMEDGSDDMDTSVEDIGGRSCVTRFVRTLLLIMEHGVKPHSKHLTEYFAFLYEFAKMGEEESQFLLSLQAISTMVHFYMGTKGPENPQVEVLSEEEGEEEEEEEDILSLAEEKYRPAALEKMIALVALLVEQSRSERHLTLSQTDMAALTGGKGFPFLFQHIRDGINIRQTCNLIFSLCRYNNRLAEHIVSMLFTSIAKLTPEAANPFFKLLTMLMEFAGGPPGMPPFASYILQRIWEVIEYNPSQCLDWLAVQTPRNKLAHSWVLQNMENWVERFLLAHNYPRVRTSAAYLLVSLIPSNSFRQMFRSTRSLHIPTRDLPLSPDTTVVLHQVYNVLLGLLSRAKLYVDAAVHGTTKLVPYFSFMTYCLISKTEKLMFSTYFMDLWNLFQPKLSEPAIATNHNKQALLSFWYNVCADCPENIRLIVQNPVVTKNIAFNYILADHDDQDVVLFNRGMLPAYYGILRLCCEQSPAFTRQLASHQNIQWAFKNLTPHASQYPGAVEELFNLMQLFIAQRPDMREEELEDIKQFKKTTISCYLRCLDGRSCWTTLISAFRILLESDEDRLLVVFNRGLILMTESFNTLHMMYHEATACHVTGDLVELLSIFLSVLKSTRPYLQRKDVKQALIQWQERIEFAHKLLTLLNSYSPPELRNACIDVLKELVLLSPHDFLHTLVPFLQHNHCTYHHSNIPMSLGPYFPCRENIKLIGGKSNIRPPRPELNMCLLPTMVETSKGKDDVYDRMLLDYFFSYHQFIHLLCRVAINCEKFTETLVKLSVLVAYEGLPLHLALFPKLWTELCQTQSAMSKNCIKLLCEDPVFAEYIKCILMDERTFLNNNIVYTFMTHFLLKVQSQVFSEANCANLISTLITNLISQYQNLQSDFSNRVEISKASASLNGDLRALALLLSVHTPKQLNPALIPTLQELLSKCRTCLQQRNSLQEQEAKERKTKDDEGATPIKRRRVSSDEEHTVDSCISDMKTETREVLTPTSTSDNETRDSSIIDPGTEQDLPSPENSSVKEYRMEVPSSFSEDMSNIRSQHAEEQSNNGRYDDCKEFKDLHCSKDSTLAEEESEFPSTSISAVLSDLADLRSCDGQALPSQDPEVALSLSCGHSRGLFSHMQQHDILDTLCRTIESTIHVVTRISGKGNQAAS
Procedure, shortened: (§1)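 HEK293T lysate, 495 µg per sample in Tris/CHAPS/IGEPAL buffer with protease inhibitors, was treated in triplicate with fragment at 200 µM or vehicle for 3 h and then with Biotin-Ahx-Ub-VS at 0.5 µM final for 1 h. Labelled DUBs were NeutrAvidin-enriched, digested with LysC and trypsin, and run by diaPASEF LC-MS/MS. Spectronaut label-free quantities were global-median-normalised, and values are average log2 fragment/vehicle ratios by unpaired t-test on proteins with ≥2 unique peptides.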

USP36 = molecular target: T1, USP36 (UniProt Q9P275)
T1 sequence (whole entry): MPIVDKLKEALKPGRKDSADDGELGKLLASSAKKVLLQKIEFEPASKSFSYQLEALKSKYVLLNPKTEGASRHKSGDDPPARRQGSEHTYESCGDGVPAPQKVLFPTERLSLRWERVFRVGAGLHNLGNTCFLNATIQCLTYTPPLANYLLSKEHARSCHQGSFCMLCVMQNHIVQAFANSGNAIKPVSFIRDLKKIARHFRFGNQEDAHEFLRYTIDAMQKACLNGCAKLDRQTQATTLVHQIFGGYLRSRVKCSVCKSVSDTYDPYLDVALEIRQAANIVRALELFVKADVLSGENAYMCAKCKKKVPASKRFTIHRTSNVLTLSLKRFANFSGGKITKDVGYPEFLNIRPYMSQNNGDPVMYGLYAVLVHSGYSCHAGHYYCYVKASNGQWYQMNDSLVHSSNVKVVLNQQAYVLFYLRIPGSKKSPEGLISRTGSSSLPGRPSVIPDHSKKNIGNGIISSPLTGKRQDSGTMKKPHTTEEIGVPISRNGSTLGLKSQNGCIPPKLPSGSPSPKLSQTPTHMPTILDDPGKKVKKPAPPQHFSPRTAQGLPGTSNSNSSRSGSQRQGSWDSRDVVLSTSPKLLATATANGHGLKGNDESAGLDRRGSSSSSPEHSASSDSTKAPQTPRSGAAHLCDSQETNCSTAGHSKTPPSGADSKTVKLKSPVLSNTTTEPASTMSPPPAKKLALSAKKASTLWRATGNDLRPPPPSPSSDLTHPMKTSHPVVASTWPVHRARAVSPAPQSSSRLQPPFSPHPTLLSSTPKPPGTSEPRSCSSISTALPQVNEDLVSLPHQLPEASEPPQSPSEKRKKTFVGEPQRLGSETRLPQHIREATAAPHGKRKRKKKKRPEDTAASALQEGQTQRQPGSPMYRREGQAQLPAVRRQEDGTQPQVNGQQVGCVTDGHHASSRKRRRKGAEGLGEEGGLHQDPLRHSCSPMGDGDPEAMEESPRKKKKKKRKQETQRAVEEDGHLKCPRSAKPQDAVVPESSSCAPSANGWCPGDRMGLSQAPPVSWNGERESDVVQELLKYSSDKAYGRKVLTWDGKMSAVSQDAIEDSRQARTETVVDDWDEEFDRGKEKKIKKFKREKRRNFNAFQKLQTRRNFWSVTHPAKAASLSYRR
Procedure, shortened: as §1

USP38 = molecular target: T2, USP38 (UniProt Q8NB14)
T2 sequence (whole entry): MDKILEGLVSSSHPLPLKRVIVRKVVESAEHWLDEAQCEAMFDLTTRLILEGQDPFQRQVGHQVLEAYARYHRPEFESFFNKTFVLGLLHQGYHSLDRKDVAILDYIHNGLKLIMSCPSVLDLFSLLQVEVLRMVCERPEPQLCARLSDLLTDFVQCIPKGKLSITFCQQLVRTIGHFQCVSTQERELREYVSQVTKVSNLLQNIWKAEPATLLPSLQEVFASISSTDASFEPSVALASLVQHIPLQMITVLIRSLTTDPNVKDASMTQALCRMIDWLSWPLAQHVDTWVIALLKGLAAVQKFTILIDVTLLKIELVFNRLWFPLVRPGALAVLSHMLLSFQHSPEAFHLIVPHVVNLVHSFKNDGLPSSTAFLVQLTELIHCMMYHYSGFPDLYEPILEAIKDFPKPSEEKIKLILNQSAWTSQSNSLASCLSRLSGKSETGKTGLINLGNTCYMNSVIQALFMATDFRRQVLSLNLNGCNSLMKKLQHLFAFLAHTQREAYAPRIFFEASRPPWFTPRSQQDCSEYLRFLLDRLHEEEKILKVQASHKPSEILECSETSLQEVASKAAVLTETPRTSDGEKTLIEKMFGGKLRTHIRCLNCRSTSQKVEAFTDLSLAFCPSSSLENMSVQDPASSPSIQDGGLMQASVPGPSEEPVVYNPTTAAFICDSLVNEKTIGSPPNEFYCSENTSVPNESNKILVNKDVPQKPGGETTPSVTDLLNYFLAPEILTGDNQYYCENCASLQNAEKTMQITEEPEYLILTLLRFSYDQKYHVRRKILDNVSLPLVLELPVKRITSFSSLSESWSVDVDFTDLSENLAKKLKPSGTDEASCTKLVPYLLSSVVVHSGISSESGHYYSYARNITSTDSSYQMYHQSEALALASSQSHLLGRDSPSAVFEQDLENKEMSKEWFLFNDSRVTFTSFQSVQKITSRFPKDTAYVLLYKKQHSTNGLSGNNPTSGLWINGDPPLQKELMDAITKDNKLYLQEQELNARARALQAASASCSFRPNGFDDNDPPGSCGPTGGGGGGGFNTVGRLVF
Procedure, shortened: as §1

USP39 = molecular target: T3, USP39 (UniProt Q53GS9)
T3 sequence (whole entry): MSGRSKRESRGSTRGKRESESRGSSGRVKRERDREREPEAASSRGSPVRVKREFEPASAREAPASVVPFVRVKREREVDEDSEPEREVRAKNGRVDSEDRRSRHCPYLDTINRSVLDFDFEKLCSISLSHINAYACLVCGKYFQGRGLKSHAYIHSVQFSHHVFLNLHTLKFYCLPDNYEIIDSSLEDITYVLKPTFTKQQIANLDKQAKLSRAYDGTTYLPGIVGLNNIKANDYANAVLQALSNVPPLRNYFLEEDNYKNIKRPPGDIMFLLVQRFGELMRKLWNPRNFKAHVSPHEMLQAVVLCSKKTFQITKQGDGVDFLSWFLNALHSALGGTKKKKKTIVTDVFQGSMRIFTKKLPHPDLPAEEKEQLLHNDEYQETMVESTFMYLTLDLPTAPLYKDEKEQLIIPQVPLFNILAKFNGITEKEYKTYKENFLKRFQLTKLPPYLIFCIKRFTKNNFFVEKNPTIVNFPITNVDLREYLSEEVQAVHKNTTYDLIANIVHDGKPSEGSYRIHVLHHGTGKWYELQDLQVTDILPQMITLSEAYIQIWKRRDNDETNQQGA
Procedure, shortened: as §1

USP4 = molecular target: T4, USP4 (UniProt Q13107)
T4 sequence (whole entry): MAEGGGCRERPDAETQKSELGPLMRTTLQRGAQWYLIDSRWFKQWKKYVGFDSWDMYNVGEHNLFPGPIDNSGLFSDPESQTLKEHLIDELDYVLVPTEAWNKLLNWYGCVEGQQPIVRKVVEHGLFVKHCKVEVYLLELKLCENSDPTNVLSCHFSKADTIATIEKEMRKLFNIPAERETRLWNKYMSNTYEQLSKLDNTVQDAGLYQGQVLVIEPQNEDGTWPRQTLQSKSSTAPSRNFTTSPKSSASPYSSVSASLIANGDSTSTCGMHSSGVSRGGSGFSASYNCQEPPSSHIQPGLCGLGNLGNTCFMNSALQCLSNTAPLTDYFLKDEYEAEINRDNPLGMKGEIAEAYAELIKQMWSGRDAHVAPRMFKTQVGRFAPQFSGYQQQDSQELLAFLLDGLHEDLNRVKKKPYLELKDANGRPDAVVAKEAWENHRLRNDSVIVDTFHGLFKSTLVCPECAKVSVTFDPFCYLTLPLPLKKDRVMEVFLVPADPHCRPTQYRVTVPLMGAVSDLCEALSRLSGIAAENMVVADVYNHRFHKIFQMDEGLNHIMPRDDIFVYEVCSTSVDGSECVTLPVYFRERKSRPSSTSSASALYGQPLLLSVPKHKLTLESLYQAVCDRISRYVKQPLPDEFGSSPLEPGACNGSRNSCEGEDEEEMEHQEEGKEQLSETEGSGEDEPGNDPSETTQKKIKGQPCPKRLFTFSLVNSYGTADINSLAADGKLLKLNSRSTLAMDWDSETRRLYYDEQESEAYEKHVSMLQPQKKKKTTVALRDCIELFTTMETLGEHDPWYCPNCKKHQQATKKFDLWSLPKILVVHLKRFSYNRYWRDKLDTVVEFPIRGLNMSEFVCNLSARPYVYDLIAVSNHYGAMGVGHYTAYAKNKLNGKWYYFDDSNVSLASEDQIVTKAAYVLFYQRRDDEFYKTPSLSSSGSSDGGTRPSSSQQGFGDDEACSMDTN
Procedure, shortened: as §1

Measured: log2 ratio of Biotin-Ahx-Ub-VS probe labelling

O=C(CCl)N1CCC(O)(Cc2ccc(F)cc2)C1 (stereo not given)
inactive: USP34 -0.0775 | USP36 0.229 | USP38 0.29 | USP39 0.427 | USP4 -0.138
